Screen size: about 340,000 compounds; about 2,100 (0.62%) were called active.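 Rule for the calls: active = first-screen hits whose inhibition reached a set limit at any dose in the follow-up dose series; inconclusive = inhibition above the set first-screen limit but never retested; inactive = the rest.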 A selection follows. Entries with a potency or affinity are not part of this list.
molecular target: Rac GTPase-activating protein 1 (Homo sapiens) (UniProt Q9H0H5); assay: MgcRacGAP GTPase-activating activity inhibitors, confirmation, biochemical, ADP Hunter fluorescence, primary and confirmatory (AID 624330); settings: MgcRacGAP-stimulated Rac1 GTP hydrolysis, at 30 µM, stronger effect = higher value, GST-tagged Rac1 F28L mutant substrate;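 note: fluorescence reports GDP produced by GAP-driven GTP hydrolysis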
Sequence (Q9H0H5 whole entry, looked up): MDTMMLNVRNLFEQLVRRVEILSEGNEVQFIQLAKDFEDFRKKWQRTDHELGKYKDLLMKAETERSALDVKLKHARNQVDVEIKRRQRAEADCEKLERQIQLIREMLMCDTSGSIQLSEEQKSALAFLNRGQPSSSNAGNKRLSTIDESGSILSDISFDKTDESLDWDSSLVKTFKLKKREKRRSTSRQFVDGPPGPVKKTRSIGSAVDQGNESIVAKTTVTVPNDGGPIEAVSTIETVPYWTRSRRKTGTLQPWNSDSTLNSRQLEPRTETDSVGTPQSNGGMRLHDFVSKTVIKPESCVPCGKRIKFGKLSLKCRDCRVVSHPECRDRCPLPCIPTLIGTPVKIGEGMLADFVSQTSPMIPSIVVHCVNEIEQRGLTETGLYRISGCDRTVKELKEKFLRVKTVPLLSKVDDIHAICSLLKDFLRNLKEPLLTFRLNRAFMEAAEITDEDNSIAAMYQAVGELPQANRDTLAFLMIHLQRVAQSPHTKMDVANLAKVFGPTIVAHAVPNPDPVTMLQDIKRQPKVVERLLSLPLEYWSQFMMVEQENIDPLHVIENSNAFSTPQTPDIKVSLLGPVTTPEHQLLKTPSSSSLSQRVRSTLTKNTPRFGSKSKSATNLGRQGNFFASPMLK

inhibition, inactive:
CCOc1ccc(S(=O)(=O)Nc2ccccc2C(=O)Nc2ccccc2N2CCOCC2)cc1 1.24%
Cc1ccc(OC(=O)c2cccc(S(=O)(=O)N3CCN(C)CC3)c2)c(Br)c1 10%
CCOc1ccc(C2NC(=O)C(C#N)=C(S)N2c2ccc(C)cc2)cc1OC (stereo not drawn) 51%
COc1ccc(N2C(S)=C(C#N)C(=O)NC2c2ccc(OC)c(OC)c2)cc1 (stereo not drawn) 29%
Cc1cc(C)c2[nH]c(=O)c(CN(CC3CCCO3)C(=S)NCc3ccco3)cc2c1 (stereo not drawn) 10.7%
CN(CC(=O)Nc1ccc(S(=O)(=O)N2CCCC2)cc1)Cc1cccc(Cl)c1Cl 4.27%
Cc1ccc(CN2CC(C(=O)Nc3nc(C)cs3)CC2=O)cc1 (stereo not drawn) -0.43%
CCn1c2ccccc2c2cc(NC(=O)CN3CCCC3)ccc21 5.72%
OC(COc1ccc(Cl)cc1)CN1CCCCC1 (stereo not drawn) -6.24%
CC(C)NCC(O)COCCOc1ccc(Cl)cc1 (stereo not drawn) -1.4%
Clc1ccc(OCCCCN2CCCCC2)cc1 28.9%
COc1ccc(OCC#CCNC(C)(C)C)cc1 18%
CN(C)CCCNc1ncnc2oc(-c3ccccc3)c(-c3ccccc3)c12 10.3%
COc1ccccc1NC(=O)Cn1c(C)nc2c(sc(=S)n2Cc2ccco2)c1=O 8.75%
COC(=O)[C@H]1C[C@H]1[C@@H](NC(=O)c1ccc[nH]1)c1ccccc1 -1.4%
CC(=O)c1ccc(N2CCN(CC(=O)NCc3ccccc3)CC2)cc1 6.75%
CN(Cc1ccccc1)c1nc2c(c(=O)[nH]c(=O)n2C)n1CCOc1ccccc1 13.5%
Cc1ccc2c(nc3s/c(=C\c4ccc(-c5ccccc5C(=O)O)o4)c(=O)n32)c1C 19.4%
O=c1/c(=C/c2ccccn2)sc2nc3ccccc3n12 6.92%
CC1(C)CC(=O)C(N=Nc2ccc(-c3ccccc3)cc2)=C(O)C1 9.24%
CC1(C)OC(=O)C(=CNCCc2ccc(O)cc2)C(=O)O1 17.2%
O=C(Cn1nnc(-c2ccc(Cl)cc2)n1)NC1CCS(=O)(=O)C1 (stereo not drawn) 9.8%
O=c1c2c([N+](=O)[O-])cc([N+](=O)[O-])cc2sn1Cc1ccccc1 31%
N#Cc1c(N)n(Cc2ccccc2)c(=O)c2cc([N+](=O)[O-])ccc12 9.07%
O=C1c2ccc([N+](=O)[O-])cc2S(=O)(=O)N1Cc1ccccc1 11.7%
O=[N+]([O-])c1ccc(S(=O)Cc2ccccc2)c([N+](=O)[O-])c1 (stereo not drawn) 4.1%
CCOC(=O)C(=CNc1ccc(O)c(C(=O)OC)c1)C(=O)OCC 17%
Cc1c(C(=O)COC(C)(C)C)[nH]c2ccccc12 8.87%
O=C(NNC1OC(CO)C(O)C(O)C1O)c1cccc(Br)c1 (stereo not drawn) 0.41%
CC(=O)Nc1ccc(N/C=C/C(=O)C(C)(C)C)cc1 7.27%
COc1ccc(N/C=C/C(=O)C(C)(C)C)cc1 16.3%
O=C(O)CCCn1ccc2cc(S(=O)(=O)N3CCCC3)ccc21 4.17%
Cc1cc(Br)ccc1OCCOCCN1CCCC1 21.4%
Cc1cc(Br)ccc1OCCN1CCCC1 31.4%
Clc1ccc(OCCCN2CCCCC2)c(Br)c1 27.6%
CC1CCN(CCCOc2ccc(Cl)cc2Br)CC1 20.7%
COC(=O)C1C(O)=C(C=Nc2ccccc2)C(=O)CC1(C)C (stereo not drawn) -0.8%
CCCCC(=Nc1ccc(N)cc1)C1=C(O)C(C(=O)OC)C(C)(C)CC1=O (stereo not drawn) 28.1%
COC(=O)C1C(O)=C(C=Nc2ccc3ccccc3c2)C(=O)CC1(C)C (stereo not drawn) 4.62%
CCCC(=O)C1=C(O)C(C(=O)OC)C(C)(C)CC1=Nc1ccc(N)cc1 (stereo not drawn) 7.34%
CCC(=NCc1ccccc1)C1=C(O)C(C(=O)OC)C(C)(C)CC1=O (stereo not drawn) 2.32%
CCCC(=Nc1ccccc1)C1=C(O)C(C(=O)OC)C(C)(C)CC1=O (stereo not drawn) -1.06%
CC(C)Cn1c(N)c(/C=N/NC(=O)c2ccc(Cl)cc2)c(=O)n(C)c1=O 14.9%
Cc1cccc(CNc2ccc(C(CC(N)=O)NC(=O)c3ccccc3)cc2[N+](=O)[O-])c1 (stereo not drawn) -3.89%
O=C(CSc1nccn1-c1ccc(Cl)cc1)N1CCCc2ccccc21 4.77%
Cc1ccc(NC(=O)N2CCCc3ccccc32)cc1C 3.97%
Cc1ccc2nc(C)cc(C(=O)OCC(=O)Nc3cccnc3Cl)c2c1 5.5%
COC(=O)c1ccc(Oc2coc3cc(OCc4ccc([N+](=O)[O-])cc4)ccc3c2=O)cc1 -3.99%
CCN1CCN(CCNC(=O)Cn2c(=O)c3cccn3c3ccc(F)cc32)CC1 13.8%
C#CCNC(=O)C1=C[C@@H](C2CCCCC2)C[C@@H](OCCCCO)O1 6.51%
C=CCn1c(SCCNC(C)=O)nc2cc(-c3ccccc3)sc2c1=O -6.43%
CCN(CC)CCOC(=O)/C=C/c1ccccc1 8.82%
CCN(CC)C(=O)/C=C/c1ccccc1 10.4%
COc1cccc(CNC(=O)CCC2CCCN(C(=O)c3ccc(C)nc3)C2)c1 (stereo not drawn) -7.59%
O=C1NC(=S)N/C1=C\c1ccccc1OCc1ccc(C(=O)O)cc1 7.81%
CN1C(=O)S/C(=C\c2ccccc2OCc2ccc(C(=O)O)cc2)C1=O 7.03%
CCCCC(=O)Nc1nn(CC(C)C)c2nc3ccccc3cc12 -1.14%
Cc1cccc(N2C(=O)CCC2=O)c1 7.43%
Cc1cc(=O)c(C(=O)O)nn1-c1cccc(C(F)(F)F)c1 6.55%
COCC(=O)N1CCN(c2cccc(C(F)(F)F)c2)CC1 4.48%
FC(F)(F)c1cccc(N2CCc3cn[nH]c32)c1 12.6%
Cc1nnc2ccc(N3CCN(c4cccc(C(F)(F)F)c4)CC3)nn12 5.89%
OCCN(Cc1ccccc1)Cc1cccc(C(F)(F)F)c1 16.5%
Cc1cccc(N2N=C(C(=O)O)CCC2=O)c1 -5.61%
CCOc1cccc(CN2CCN(c3cccc(C(F)(F)F)c3)CC2)c1O 0.147%
COC(=O)c1sccc1NC(=O)CN(C)NS(=O)(=O)c1ccc([N+](=O)[O-])cc1 -4.11%
CNC(=S)NCCCc1ccccc1 8.61%
C/C=C(\C)C(=O)OC1[C@H](OC(C)=O)C2(CO)C(CC1(C)C)C1=CCC3C4(C)CCC(O[C@@H]5O[C@H](C(=O)O)[C@@H](O[C@@H]6O[C@H](CO)[C@@H](O)[C@H](O)[C@H]6O)[C@H](O)[C@H]5O[C@H]5O[C@H](CO)[C@@H](O)[C@H](O)[C@H]5O)[C@](C)(CO)C4CCC3(C)[C@]1(C)C[C@H]2O (stereo partly drawn) 1.06%
COCCOC1CCN(C(=O)C2CCC(=O)N(CCc3ccccc3)C2)CC1 (stereo not drawn) 9.57%
CCC(=O)c1ccc(CCCCCC(=O)O)s1 3.88%
O=C(O)/C=C/C(=O)Nc1ccccc1SC(F)(F)F -1%
COc1ccc([N+](=O)[O-])cc1N(CC(=O)NCCCOC(C)C)S(C)(=O)=O 7.79%
Cc1ccc(C)c(NC(=O)C2CCCN(c3cnccn3)C2)c1 (stereo not drawn) 14.2%
C/C(=N\NC(=O)c1cccc(N/N=C(\C)c2ccccc2)c1)c1ccccc1 0.42%
C/C(=N\NC(=O)c1cc(O)ccc1O)c1cccc(NC(=O)c2cccc(Cl)c2)c1 25.5%
O=C(CCC1CCCN(C(=O)c2cncs2)C1)NCc1ccc(F)c(F)c1 (stereo not drawn) 4.71%
CC(C)Sc1nc2ccsc2c(=O)[nH]1 8.22%
O=C(CC1CCCC1)Nc1ccc(Cl)c(S(=O)(=O)N2CCOCC2)c1 1.97%
Cc1ccnc(NC(=S)NC(=O)/C=C/c2ccc(Cl)cc2)c1 3.91%
CN(C)CCCn1c(SCc2c(Cl)cccc2Cl)nnc1-c1ccncc1 25.2%
CCOCCCn1c(SCc2ccccc2)nnc1-c1ccncc1 7.47%
Cc1cc(C)cc(NC(=O)c2cc3c(=O)n4ccccc4nc3s2)c1 7.35%
CC(C)(C)NC(=O)COC(=O)c1ccc(Cl)nc1 2.54%
COc1ccc([C@H]2CN(c3ccccc3)C(=O)[C@@H]2CC(=O)Nc2ccccc2)cc1 9.26%
COc1ccc(NC(=O)C[C@H]2C(=O)N(c3ccc(Br)cc3)C[C@@H]2c2ccc(OC)cc2)cc1 15.9%
COc1ccc(-c2csc(N(CCCN(C)C)C(=O)c3cc(OC)c(OC)c(OC)c3)n2)cc1 4.15%
CC(C)(C)C(=O)N1CCN(c2ccc([N+](=O)[O-])cc2Cl)CC1 5.07%
Nc1ccc2c(c1)Cc1cc([N+](=O)[O-])ccc1-2 14.4%
O=[N+]([O-])c1ccc(N2CCN(c3ccccc3O)CC2)c(Cl)c1 -5.04%
O=[N+]([O-])c1ccc2c(c1)Cc1cc(F)ccc1-2 -1.78%
Brc1ccc(-c2noc(C3CCCCC3)n2)cc1 11.8%
Cc1cc(C)n(-c2cccc(Cl)c2C#N)n1 7.18%
CCOC(=O)c1c(C)c(C(=O)Nc2ccc(F)cc2)c(C)n1C 1.27%
